According to PubChem BioAssay (NCATS):
The source made the active and inactive calls. Calls come from the whole dose curve; as a rule, active = well fitted curve in the direction sought with a large enough effect; inconclusive = small, poorly fitted or top-dose-only effect, or another doubt; inactive = no such curve, though single readings can be large or run the other way.

Target: Guanine nucleotide-binding protein G(i) subunit alpha-1 (Homo sapiens) (UniProt P63096)
Assay: qHTS Assay for Inhibitors of RGS12 GoLoco Motif Activity (Green Fluorophore) (AID 879);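 note: negative values mean loss of peptide binding seen as reduced polarization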
Settings: Galphai1/FITC-RGS12 GoLoco peptide, fluorescence polarization; series mostly up to 57.1 µM
From the text: Assay Overview: NIH Molecular Libraries Screening Centers Network [MLSCN] NIH Chemical Genomics Center [NCGC] MLSCN Grant: NS053754-01 Assay Provider: Siderovski, David P, University of North Carolina at Chapel Hill G-protein-coupled receptors (GPCRs) are major targets for drug discovery. The regulator of G-protein signaling (RGS)-protein family has important roles in GPCR signal transduction. RGS proteins contain a conserved RGS-box, which is often accompanied by other signaling regulatory elements. RGS proteins accelerate the deactivation of G proteins to reduce GPCR signaling; however, some also have an effector function and transmit signals. Combining GPCR agonists with RGS inhibitors should potentiate responses, and could markedly increase the agonist's regional specificity. The diversity of RGS proteins with highly localized and dynamically regulated distributions in brain makes them attractive targets for pharmacotherapy of central nervous system disorders. […] A complex of Gai1 and fluorescently labeled G-alpha-binding peptide (the "GoLoco motif") derived from RGS12 is incubated with library members. Inhibitors of the binding are detected by a decrease in the fluorescence polarization (FP) of the fluorophore. Protein was supplied by Prof. David Siderovski, University of North Carolina at Chapel Hill.
Assay Protocol: Reagents/Controls: Assay Buffer: 10 mM Tris-HCl, 150 mM NaCl, 0.1 mM GDP (prepared fresh), and 0.05% NP40 at pH 7.5. […] 10 nM FITC labeled peptide/50 nM protein in columns 1, 2, 5 - 48. Titration of unlabeled peptide control ([H][…][NH2], custom synthesized and HPLC-purified by Tufts University Core Facility) from 10 mM, then 1:2 dilution, 16-point in duplicate, pin-transferred to column 2, rows 1 to 32. Column 1 is neutral. FITC-labeled RGS12-GoLoco peptide was custom-synthesized and HPLC-purified by Michael Berne of Tufts University Assay Steps. Four uL of reagents were dispensed to 1536-well Greiner black solid-bottom plates. Compounds and controls (23 nL) were transferred via Kalypsys PinTool. The plates were incubated for 10 min at room temperature, and then read on ViewLux (Perkin-Elmer) High-throughput CCD imager using FITC polarization filter sets for the fluorescein-labeled decapeptide probe.During dispense, reagent bottles were kept submerged into 4 deg C water bath and all liquid lines were covered with aluminum foil to minimize probe and protein degradation. All screening operations were performed on a Kalypsys robotic system (Kalypsys, Inc., San Diego, CA) containing one RX-130 and two RX-90 anthropomorphic robotic arms.

Chain of Guanine nucleotide-binding protein G(i) subunit alpha-1 (Homo sapiens) (P63096 whole entry, looked up): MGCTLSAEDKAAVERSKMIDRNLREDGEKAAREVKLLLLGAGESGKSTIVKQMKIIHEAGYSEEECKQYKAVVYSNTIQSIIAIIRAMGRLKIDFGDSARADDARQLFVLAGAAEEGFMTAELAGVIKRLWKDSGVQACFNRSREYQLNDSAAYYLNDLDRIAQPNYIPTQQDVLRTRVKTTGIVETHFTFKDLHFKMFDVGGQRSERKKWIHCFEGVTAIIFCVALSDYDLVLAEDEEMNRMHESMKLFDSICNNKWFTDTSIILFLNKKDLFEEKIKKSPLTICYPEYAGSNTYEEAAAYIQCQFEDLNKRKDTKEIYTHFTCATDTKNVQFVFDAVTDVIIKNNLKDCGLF

outcome, inactive:
Cc1c(C)c2c(c(C)c1O)CC[C@@](C)(CN1CCN(c3cc(N4CCCC4)nc(N4CCCC4)n3)CC1)O2
CCCN1C[C@@H](CSC)C[C@H]2c3cccc4[nH]cc(c34)C[C@@H]21
O=C(O)C[C@@H]1CCCc2ccccc2[C@H]1O
N[C@H](Cc1ccc(F)cc1)C(=O)O
O=C(/C=C\c1ccc(O)cc1)c1ccc(O)cc1O
COc1cc2nc(N3CC=[N+](C(=O)c4ccco4)CC3)nc(N)c2cc1OC
Nc1ncnc2c1ncn2[C@@H]1O[C@@H](CO)[C@H](O)[C@@H]1O
CCCCCCCCCC(=O)N[C@@H](CN1CCOCC1)[C@@H](O)c1ccccc1
C#CCN1C(C)=C(C(=O)OC)[C@@H](c2cccc([N+](=O)[O-])c2)C(C(=O)OCC)=C1C
COc1cccc2c1[C@@H]1CN(CCCCn3c(=O)[nH]c4c(sc5ncc(-c6ccccc6)nc54)c3=O)C[C@H]1CO2
Nc1ncnc2c1ncn2[C@@H]1O[C@@H](COP(=O)(O)OP(=O)(O)OP(=O)(O)OP(=O)(O)OC[C@@H]2O[C@@H](n3cnc4c(N)ncnc43)[C@@H](O)[C@H]2O)[C@H](O)[C@@H]1O
CC[C@]1(O)C[C@H]2CN(CCc3c([nH]c4ccccc34)[C@](C(=O)OC)(c3cc4c(cc3OC)N(C)[C@@H]3[C@](O)(C(=O)OC)[C@H](OC(C)=O)[C@]5(CC)C=CCN6CC[C@]43[C@@H]65)C2)C1
N[C@H](Cc1cccc(-c2ccccc2CP(=O)(O)O)c1)C(=O)O
COc1cccc(OC)c1OCCNC[C@@H]1CSc2ccccc2O1
CCOC(=O)C1=C(C)NC(C)=C(C(=O)OC)[C@H]1c1cccc(Cl)c1Cl
CC1CCN(CC[C@@H]2CCCN2S(=O)(=O)c2cccc(O)c2)CC1
c1ccc2c(c1)CCC[C@H]2C1=NCCN1
C[C@H](N)C1CCC(C(=O)Nc2ccncc2)CC1 (stereo not given in full)
C=C1C(=O)O[C@@H]2[C@@H]1CC/C(C)=C\CC[C@@]1(C)O[C@H]21
CC(=O)[C@@]1(O)CC[C@@H]2[C@@H]3CCC4=CC(=O)CC[C@@]4(C)[C@H]3CC[C@]21C
CCCCCCCCCCCCCCCCCC(=O)NC[C@@H](COP(=O)([O-])OCC[N+](C)(C)C)OCC
CCCCCCCCCCCCCCCCCCOC[C@@H](COP(=O)([O-])OCC[N+](C)(C)C)OC
O=C(/C=C\c1ccc(O)c(O)c1)OCCc1ccccc1
CC(=O)O[C@@H]1C[C@]2(C)[C@H](C[C@@H](O)[C@H]3[C@@]4(C)CC[C@@H](O)[C@@H](C)[C@@H]4CC[C@@]32C)/C1=C(\CCC=C(C)C)C(=O)O
CCCCC[C@H](O)c1cccc(OCc2ccc3ccccc3n2)c1
Cn1c(=O)c2c(nc(/C=C\c3cccc(Cl)c3)n2C)n(C)c1=O
CCCCCCCCCCCCCCCCCCNC(=O)OC[C@@H](COP(=O)([O-])OCC[n+]1ccsc1)OC
NCCC[C@@](N)(C(=O)O)C(F)F
CCCCCCCCCCCCCCCCCC(=O)O[C@H](CC(=O)O)C[N+](C)(C)C
CCCCC#Cc1nc(N)c2ncn([C@@H]3O[C@@H](C(=O)NCC)[C@H](O)[C@@H]3O)c2n1
CNC(=O)[C@@H]1O[C@@H](n2cnc3c(NCc4cccc(I)c4)ncnc32)[C@H](O)[C@@H]1O
NC(=S)c1ccc[n+]([C@@H]2O[C@@H](COP(=O)([O-])OP(=O)(O)OC[C@@H]3O[C@@H](n4cnc5c(N)ncnc54)[C@@H](OP(=O)(O)O)[C@H]3O)[C@@H](O)[C@H]2O)c1
CSc1ccc2c(c1)N(CC[C@H]1CCCCN1C)c1ccccc1S2
CNCC[C@H](Oc1ccccc1C)c1ccccc1
CC(=O)S[C@@H]1CC2=CC(=O)CC[C@@]2(C)[C@H]2CC[C@]3(C)[C@H](CC[C@@]34CCC(=O)O4)[C@H]12
CN1C[C@@H](C(=O)N[C@]2(C)O[C@]3(O)[C@H]4CCCN4C(=O)[C@H](Cc4ccccc4)N3C2=O)C[C@H]2c3cccc4[nH]cc(c34)C[C@@H]21
O=C1c2c(O)cc(O)cc2O[C@@H](c2ccc(O)c(O)c2)[C@H]1O
C[C@@]12CCC(=O)C=C1CC[C@@H]1[C@@H]2[C@H](O)C[C@]2(C)[C@@H]1CC[C@]2(O)C(=O)COC(=O)CCC(=O)O
Nc1ccn([C@@H]2O[C@@H](CO)[C@@H](O)[C@H]2O)c(=O)n1
OC[C@@H]1O[C@@H](n2cnc3cncnc32)[C@@H](O)[C@H]1O
